Assay outcomes from PubChem BioAssay.
MITF inh – MITF inhibitors, primary screen, biochemical, AlphaScreen, human; AlphaScreen MITF homodimerization, bead proximity signal; inhibition, % at 2.6 µM; 650,000 compounds, 0.91% hits; in the data active = inhibition above about 50%;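 note: 0% = vehicle wells with protein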
FBW7 activator – FBW7 E3 ligase activators, primary screen, biochemical, AlphaScreen, human; 650,000 compounds, 0.13% hits; normalized activity (activation), % at 26.1 µM; AlphaScreen FBW7–phospho-cyclin E peptide binding, activator screen; F-box/WD repeat-containing protein 7 (Homo sapiens), Q969H0; AID 1259310, 2017; in the data active = normalized activity above about 1.9%;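 note: purified mutant Fbw7 with reduced substrate affinity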
TEAD-YAP inh – TEAD-YAP interaction inhibition, primary screen, TEAD-YAP interaction inhibitor project, luminescence, HEK-TIYL cells; TEAD-Gal4/YAP UAS-luciferase luminescence; inhibition, % at 9.12 µM; 640,000 compounds, 1.4% hits; in the data active = inhibition above about 32%;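 note: 0% = median of test compound wells and 100% = reference inhibitor wells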
GPR151 activ – activators of human GPR151, primary screen, cell-based, PathHunter beta-arrestin, luminescence; G-protein coupled receptor 151 (Homo sapiens), Q8TDV0; PathHunter beta-arrestin GPR151 cells; activation, % at 11.2 µM; 650,000 compounds, 1% hits; AID 1508602, 2020; in the data active = activation above about 4.9%;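 note: 0% = median of compound wells and 100% = cells with positive control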
Target sequence (Q8TDV0 whole entry, looked up): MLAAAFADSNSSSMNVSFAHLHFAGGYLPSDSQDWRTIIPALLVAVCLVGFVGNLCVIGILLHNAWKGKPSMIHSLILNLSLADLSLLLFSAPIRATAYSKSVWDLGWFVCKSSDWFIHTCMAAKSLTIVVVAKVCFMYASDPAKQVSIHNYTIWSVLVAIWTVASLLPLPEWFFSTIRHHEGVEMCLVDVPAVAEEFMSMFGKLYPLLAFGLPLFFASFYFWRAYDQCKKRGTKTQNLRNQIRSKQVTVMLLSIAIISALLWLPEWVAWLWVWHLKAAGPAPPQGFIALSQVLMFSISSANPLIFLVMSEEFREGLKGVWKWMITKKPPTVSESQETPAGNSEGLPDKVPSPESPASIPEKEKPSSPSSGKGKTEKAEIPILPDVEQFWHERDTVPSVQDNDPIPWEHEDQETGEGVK
* hit, by the source's call; ! = not confirmed by another sample. An excerpt weighted towards active compounds, which were near 3.4% of everything screened.

SMILES	MITF inh	FBW7 activator	TEAD-YAP inh	GPR151 activ
CC(C)OCCCNc1c(-c2ccccc2)c(=O)c1=O	3.0	-0.2	31.7	0.0
COc1ccccc1CNS(=O)(=O)c1cc(C(=O)Nc2ccc(Br)cc2)ccc1F	1.3	0.0	32.8*	2.6
c1cncc(-c2cc(NCCCn3ccnc3)nc(-c3ccncc3)n2)c1	32.4	-0.6	11.5	-0.8
COC(=O)c1ccc(NC(=O)CN2CCN(c3ccccc3OC)CC2)cc1	5.6	-0.1	10.9	-2.3
COC(=O)C1(C)NC(c2ccc(C)cc2)C2C(=O)N(C)C(=O)C21 (stereo not given)	12.8	0.0	-4.7	-0.1
CC(=O)N1CCOc2cc(S(=O)(=O)N3CCCCCC3)c(C)cc21	6.5	0.0	-8.3	0.4
O=C1CCCN1Cc1cc(Cl)c2cccnc2c1O	64.5*	-0.1	8.7	0.6
CC(C)(O)C(=O)/C=C/c1cccc([N+](=O)[O-])c1	-0.5	0.3	48.2*	-1.0
CCOC(=O)c1c(C)c(C(=O)Nc2ccc(OC)cc2)c(C)n1CC	4.3	0.0	47.3*	0.8
COc1ccc(NC(=O)COc2ccccc2C(C)(C)C)cc1OC	6.6	0.1	43.1*	2.6
COC(=O)c1cccc2c1NC(c1ccc(Br)cc1)C1CC=CC21 (stereo not given)	22.0	0.1	-9.6	0.1
Cc1ccc(C(=O)n2nc(-c3ccco3)nc2N)cc1	16.1	0.3	3.0	-0.1
O=C(O)c1cc2c(o1)CCC/C2=N/O	5.3	0.0	0.8	-1.8
Cc1ccc(NC(=O)C2Cc3ccccc3CN2S(=O)(=O)c2ccc(F)cc2)c(C)c1 (stereo not given)	-8.5	0.1	-2.7	0.0
Cc1cnc(CNc2cc(-c3cncc(-c4ccccc4)c3)nc(C)n2)cn1	0.0	-0.2	45.5*	1.3
O=C(/C=C/c1ccco1)Nc1nnc(Cc2ccc(F)cc2)s1	4.4	-0.1	55.4*	-0.1
CN(C)Cc1c(O)ccc2c1O/C(=C\c1ccc(F)cc1)C2=O	-3.6	-0.3	-2.8	0.8
O=C(CCCN1CC=C(n2c(=O)[nH]c3ccccc32)CC1)c1ccc(F)cc1	-0.2	1.9*!	-3.7	-0.5
O=S(=O)(c1ccc(C(F)(F)F)c(Cl)c1)N1CCNCC1	2.2	0.0	-1.0	-1.7
CCC(C)NC(=O)c1ccc2c(c1)NC(=O)C(CS(=O)(=O)Cc1cccc(C)c1)N2 (stereo not given)	32.5	0.4	12.2	2.4
Clc1ccc(CNc2ncnc3ccccc23)cc1	1.5	-0.1	56.5*	4.7
CC(=O)Nc1cccc(Oc2ccc3c(c2)C(=O)N(c2cccc(OC(C)=O)c2)C3=O)c1	-11.8	0.1	45.8*	-1.6
Cc1ccc(NC(=O)CN(C)C(=O)CCl)cc1	4.2	0.1	62.7*	-1.0
C#CCN(C)C(=O)c1c(C)nc2sccn12	19.3	1.9*	10.3	0.0
O=C(Cn1cnc2c(-c3ccc(F)cc3)csc2c1=O)NCc1ccccc1	0.0	-0.2	48.6*	-0.1
SMILES	MITF inh	FBW7 activator	TEAD-YAP inh	GPR151 activ
O=[N+]([O-])c1ccc(Nc2ccccc2Cl)c([N+](=O)[O-])c1	10.7	-0.2	2.5	2.3
COc1cccc(-c2cc(C(=O)N3CCN(Cc4ccccc4)CC3)on2)c1	-11.0	0.1	-7.6	-1.1
CS(=O)(=O)C1=NSC2=NC(=O)/C(=C\c3ccc(Br)o3)C(=N)N21	74.3*	-1.9	11.9	-0.5
CCN(CC)c1ccc(N)c(C)c1	80.0*	-0.1	11.6	-0.6
Nc1c(C(=O)Nc2ccccc2)sc2nc3c(cc12)C(=O)CCC3	-4.2	-0.1	32.3*	-1.8
O=C1OC(/C=C\c2cccc([N+](=O)[O-])c2)=NC/1=C/c1cccc(F)c1	17.8	0.4	1.4	0.0
NNC(=O)C(Cc1ccccc1)NC(=O)OCc1ccccc1 (stereo not given)	5.5	0.0	8.4	1.4
CCOc1cc(N2CCOCC2)c(OCC)cc1NC(=O)c1cc(Cl)c(Cl)cc1C(=O)O	69.8*	-0.2	17.9	-1.0
Cc1nn(-c2ccccc2)c(C)c1/C=N/Nc1cccc(C(=O)O)c1	7.1	0.4	42.5*	-1.4
CCOc1ccc(C(=O)Nc2ccc(OCC(=O)O)cc2)cc1	12.2	0.1	47.7*	0.0
c1ccc(-c2ncn(-c3ccc(Nc4nccc(-c5cccc(N6CCOCC6)c5)n4)cc3)n2)nc1	1.4	-0.1	80.2*	-0.3
CCC(=O)NC(c1ccccc1)c1ccc2cccnc2c1O (stereo not given)	34.8	-1.9	81.8*	-0.2
CCCCOC(=O)c1cc(-c2ccc(/C=C3\C(=O)N(c4ccccc4)N=C3C)o2)ccc1Cl	0.3	-0.2	0.7	-0.6
COc1ccc(-c2noc(C3CCCN(C(=O)c4c(OC)cccc4OC)C3)n2)cc1 (stereo not given)	-4.3	0.1	46.9*	0.9
O=C(NN1C(=O)CSC1=S)C(=O)NN1C(=O)CSC1=S	64.0*	-0.2	-7.0	0.9
COc1ccc2[nH]c(=O)c(CN(Cc3cccnc3)C(=O)Nc3ccc(F)cc3)cc2c1	12.7	0.7	46.1*	0.0
COc1cccc(-c2ocnc2C(=O)Nc2ccc(N3CCC(C)CC3)c(C(N)=O)c2)c1	6.8	9.2*	-6.2	0.3
O=C1OC(c2cccc(F)c2)=N/C1=C\c1ccccc1	-2.9	-0.2	35.8*	-7.0
O=C(N/N=C\c1ccccc1O)c1n[nH]c([N+](=O)[O-])n1	36.7	-0.3	-4.7	-0.3
CCOc1ccccc1NC(=O)c1cc(S(=O)(=O)NCCC2=CCCCC2)ccc1F	9.2	0.0	2.2	0.6
CCCN1CCN(c2cc(NCCO)c3c4c(onc24)-c2ccccc2C3=O)CC1	24.2	-0.5	21.4	-2.1
Cn1nc(-c2ccc(Cl)cc2)cc1NC(=O)Cn1c2ccccc2c(=O)c2ccccc21	-0.1	0.6	-2.5	-0.5
CC(C)Oc1ccc(/C=N/NC(=O)C(=O)NC2CCCCC2)cc1	-8.7	0.0	-5.7	1.4
COc1ccc(Cl)cc1NC(=O)CN(Cc1ccccc1)S(=O)(=O)c1ccc(C)cc1	-2.1	0.1	3.4	3.0
CC1CCCN(S(=O)(=O)c2ccc(NC(=O)/C=C/c3ccco3)cc2)C1 (stereo not given)	-6.0	0.0	41.2*	-1.5
SMILES	MITF inh	FBW7 activator	TEAD-YAP inh	GPR151 activ
COc1ccc(OC)c(C(=O)CSc2ncn[nH]2)c1	7.7	0.0	-8.7	2.9
COc1cccc(C(=O)Nc2ccc(N3CCCCC3=O)c(C)c2)c1	-8.1	-0.2	75.5*	-10.6
Cc1ccc(OCCCCn2cncn2)c(I)c1	-18.6	0.0	-30.4	1.2
CCSC1=C(C#N)C(c2ccc(Cl)cc2)C(C(C)=O)=C(C)N1 (stereo not given)	7.8	0.4	-3.4	-0.6
CC[n+]1ccc(/C=C2\C=CC=CN2C)cc1	-6.8	0.3	3.0	0.2
O=C1NC(=S)N/C1=C\C=C\c1ccc([N+](=O)[O-])o1	77.8*	-0.4	88.7*	2.1
